Most compounds without a hit are left out; they make up all but 18% or so of the library.
LDHA block = blocks human lactate dehydrogenase A. P00338. purified LDHA, NADH/diaphorase-resazurin fluorescence; hits give low values. activity change, % (values are at about 110 or 230 µM). 480,000 compounds, 0.15% hits. AID 1347041; in the data active = activity change below about -30%; inconclusive = mostly about -25% to -30%;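 also: plate controls were DMSO wells for no effect and wells without enzyme for full effect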
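Resorufin fluorescence (ex540/em590), read at 0 and 20 min after diaphorase/resazurin addition, reports the NADH left after a 5 min room-temperature reaction of 2 nM human LDH5 with 0.06 mM NADH and 0.2 mM pyruvate.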
IL-1B inflam inh = blocks inflammasome-driven IL-1 beta release; THP-1 LPS/ATP IL-1B secretion, AlphaLISA, 16 h; hits give low values; activity change, % at 57.5 µM; 360,000 compounds, 4.7% hits; AID 743279; in the data active = activity change below about -50%; inconclusive = mostly about -30% to -49%
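THP-1 cells pretreated 1 hr with compounds (up to 57.5 uM final), then stimulated with LPS (250 ng/mL final) plus ATP (1.25 mM final); secreted IL-1B measured by AlphaLISA after 16 hr, decreased signal indicating inhibition.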
Gal4-VP16 FLuc = inhibits Gal4-VP16 luciferase reporter, ROR gamma counter-screen. Drosophila S2 Gal4-VP16 UAS-luciferase, luminescence, 20 h. Potency, µM (series often up to 53.6 µM), inactives show at the highest dose activity, negative = inhibition, most hits filed as inhibitors. 310,000 compounds, 3.5% hits. AID 2546;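 also: Gal4-VP16 expression switched on by copper sulfate through the metallothionein promoter; potency is read from the fitted curve at half-maximal effect; nearly all actives have a fitted effect of over 50% in size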
TDP1 cell CPT = growth inhibition of DT40 Tdp1-/-;hTDP1 cells with camptothecin (screen for TDP1 inhibitors) | chicken DT40 Tdp1-/-;hTDP1 cells + 20 nM CPT, ATP luminescence, 48 h | Potency, µM (doses to about 46.2 µM), without a hit: at the top dose activity change, negative = growth inhibition, hits mostly inhibitors | 420,000 compounds, 12% hits; also: potency is read from the fitted curve at half-maximal effect; nearly all actives have a fitted effect of over 55% in size
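Cell growth measured by CellTiter-Glo luminescence after a minimum 48 h, 37 C compound exposure with 20 nM CPT in Tdp1-knockout DT40 cells stably expressing hTDP1, seeded 400/well; qHTS titration format.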
TDP1 cell noCPT = qHTS for Inhibitors of human tyrosyl-DNA phosphodiesterase 1 (TDP1): qHTS in cells in absence of CPT | 420,000 compounds, 15% hits | DT40 Tdp1-/- hTDP1 cells, no CPT, ATP luminescence, 48 h | Potency, µM (highest dose often 46.2 µM), without a hit: top-dose activity change, negative = growth inhibition, actives largely listed as inhibitors | AID 686978, 2013; also: potency is read from the fitted curve at half-maximal effect; nearly all actives have a fitted effect of over 55% in size
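Readout: luminescence from CellTiter-Glo after 30 min in the dark at RT. Cells: DT40 Tdp1-/- with stable hTDP1, 400/well. Exposure: compounds alone, ≥48 hr, 37 °C.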
RORg inh = ROR gamma (mouse) transcription inhibition; 310,000 compounds, 5.4% hits; Drosophila S2 Gal4-RORgamma UAS-luciferase reporter, 20 h; Potency, µM (top dose mostly 53.6 µM), for inactives: at the highest dose activity change, negative = inhibition, most hits filed as inhibitors; AID 2551; also: potency is read from the fitted curve at half-maximal effect; nearly all actives have a fitted effect of over 60% in size
Target sequence (P51450 whole entry, looked up, the tested form may be a part): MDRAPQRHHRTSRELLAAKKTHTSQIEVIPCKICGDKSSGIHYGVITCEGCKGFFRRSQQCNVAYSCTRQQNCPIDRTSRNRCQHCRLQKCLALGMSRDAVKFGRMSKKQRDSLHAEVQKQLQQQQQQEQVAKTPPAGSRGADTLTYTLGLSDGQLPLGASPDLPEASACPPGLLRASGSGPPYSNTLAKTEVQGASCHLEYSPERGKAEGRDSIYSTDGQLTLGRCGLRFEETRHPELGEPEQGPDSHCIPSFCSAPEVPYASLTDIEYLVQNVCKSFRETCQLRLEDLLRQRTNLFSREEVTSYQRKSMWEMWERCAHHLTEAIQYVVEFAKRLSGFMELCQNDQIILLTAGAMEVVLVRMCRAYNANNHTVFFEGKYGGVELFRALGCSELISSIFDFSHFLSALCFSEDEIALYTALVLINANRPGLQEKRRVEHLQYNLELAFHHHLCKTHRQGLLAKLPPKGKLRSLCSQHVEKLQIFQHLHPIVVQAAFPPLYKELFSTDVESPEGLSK
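Stably transfected Drosophila Schneider cells are the test system, with ROR gamma fused to Gal4 and luciferase under UAS control; luminescence is read after 20 hr of 700 uM copper sulfate induction at ambient temperature.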
Active calls of the source: *; i = inactive; ? = inconclusive; . = no result shown; ! = not confirmed by another sample; [ ] = another dose, or the depositor's remark. Unless noted, calls follow the shape of the dose curve; as a rule, active = well fitted curve in the direction sought with a large enough effect; inconclusive = small, poorly fitted or top-dose-only effect, or another doubt; inactive = no such curve, though single readings can be large; an effect the other way counts as inactive or inconclusive. Unless noted, % is scaled to controls: 0 for no effect and ±100 for the full control effect.

SMILES	LDHA block	IL-1B inflam inh	Gal4-VP16 FLuc	TDP1 cell CPT	TDP1 cell noCPT	RORg inh
COc1cc2c(cc1OC)CN(C(=O)c1ccc(S(=O)(=O)N3CCCCC3)cc1)CC2	-4	-2	-1%	26µM*	16µM*	5%
COCc1cc(=O)[nH]c(Nc2nc3ccc(C)cc3o2)n1	1	-19	3.2µM*	4.6µM*	4.6µM*	4.5µM*
Cc1c(C=O)c(C)n(C)c1C	9	.	.	.	.	.
Cc1ccc(-c2csc(=Nc3ccccc3)n2-c2ccccc2)cc1	0	.	.	.	.	.
Cc1ccc(C(=O)CCN2CCC(c3ccccc3)C2)cc1 (stereo not drawn)	-4	.	.	.	.	.
O=C(CN1CCN(S(=O)(=O)c2ccc(Br)cc2)CC1)c1ccc(O)c(O)c1	9	3	15%	18µM*	7.3µM*	-24%
CC(CCc1ccccc1)NC(=O)c1cc(=O)c2ccccc2o1 (stereo not drawn)	-5	.	.	.	.	.
COc1ccc(-c2nonc2NC(=O)Cc2cccc3ccccc23)cc1	-3	.	.	.	.	.
Cc1cccc(/C=C(/C(=O)N(C)Cc2ccsc2)c2cccs2)c1	-4	.	.	.	.	.
CCOc1ccc(Cc2nccc3cc(OCC)c(OCC)cc23)cc1OCC	.	.	16µM*!	5.8µM*	5.8µM*	-1%
CCc1ccc(CC)c(-c2csc(N)n2)c1	10	.	.	.	.	.
CC1CCN(S(=O)(=O)c2ccc(C(=O)Nc3nnc(-c4ccco4)o3)cc2)CC1	0	i	0.5µM*	15µM*	18µM*	0.35µM*
Cc1[nH]c2ccccc2c1C(=O)COC(=O)c1ccccc1SCC(=O)N1CCCC1	-1	.	.	?	11µM*	.
CCC(CC)NC(=O)N1CCN(S(=O)(=O)c2ccccc2C#N)CC1	-10	.	.	.	.	.
O=C(N[C@@H](CO)[C@@H](O)c1ccc([N+](=O)[O-])cc1)C(Cl)Cl	.	.	-5%[17 µM]	.	.	-27%[16.9 µM]
Cc1noc(/C=C\c2ccc(S(=O)(=O)N3CCc4ccccc43)cc2)c1NC(=O)C1CC1	11	.	.	.	.	.
COc1ccc(C(=O)N2CCN(S(=O)(=O)c3ccc(C)cc3C)CC2)cc1OC	1	0	3%	-24%	?	19%
Brc1ccc(-c2nc(N/N=C/c3cccnc3)c3ccccc3n2)cc1	4	23	?	12µM*	13µM*	?
O=C(CN1CCCC1)NCC12CC3CC(CC(C3)C1)C2	-5	-14	-4%	-22%	-19%	10%
CN(C(=O)CSc1nc2ccccc2n1Cc1cccc(C(F)(F)F)c1)c1ccccc1	-3	.	.	18µM*	16µM*	.
CCN(CC)S(=O)(=O)c1ccc2c(c1)c(=O)c(C(=O)N1CCN(c3cc(Cl)ccc3C)CC1)cn2C	3	.	.	16µM*	?	.
Cc1ccccc1OCC(=O)Nc1cc(C(F)(F)F)ccc1N1CCOCC1	-1	.	.	.	.	.
Cc1cccc(C)c1NC(=O)c1sccc1SCc1cccc(C(F)(F)F)c1	2	?	-15%	16µM*	18µM*	?
O=C(CCl)Nc1cc(S(=O)(=O)N2CCCCCC2)ccc1Cl	-4	-101*	?	3.7µM*	2.6µM*	-12%[10 µM]
COc1ccc(NS(=O)(=O)c2ccc3oc(Nc4ccc5c(c4)OCCO5)nc3c2)cc1	0	-10	26%	?	15µM*	?
SMILES	LDHA block	IL-1B inflam inh	Gal4-VP16 FLuc	TDP1 cell CPT	TDP1 cell noCPT	RORg inh
C=CC(C1=CC(=O)C(OC)=CC1=O)c1ccc(OC)cc1 (stereo not drawn)	.	.	-27%	3.3µM*	2.9µM*	-72%
C=CCn1c(-c2ccccc2)nc2nc3ccccc3nc21	-4	-7	4%	18µM*	18µM*	-3%
CCCCCCCCCCCCCCCC[n+]1ccc(C(N)=O)cc1	?	-103*	-18%	4.6µM*	2.9µM*	?
CC(Sc1nc(C(F)(F)F)nc2ccccc12)C(=O)NCC1CCCCC1 (stereo not drawn)	2	.	.	.	.	.
COc1cc(OC)cc(C(=O)NC(=S)NCCc2ccccc2)c1	-3	-6	0.63µM*	-30%	?	0.71µM*
Cc1cccc(OCC(=O)NC2CCCc3ccccc32)c1C (stereo not drawn)	1	25	-2%	?	16µM*	5%
Cc1c(CC(=O)NCc2ccccc2)c(=O)oc2cc(O)c(Cl)cc12	1	.	.	.	.	.
COc1ccccc1/C(O)=C(\C#N)c1nc2ccccc2[nH]1	-12	20	-7%	8%	-28%	1.4µM*
CCc1nnc(NC(=O)c2ccc(S(=O)(=O)N(CC(C)C)CC(C)C)cc2)o1	-4	56	0.35µM*	21µM*	18µM*	0.32µM*
CCOC(=O)C1CCN([C@H]2CS(=O)(=O)C[C@@H]2S(=O)(=O)c2ccc(Cl)cc2)CC1	6	.	.	.	.	.
Cc1ccc(C)n1-c1ccc(C(=O)N2CCC(C(N)=O)CC2)cc1	-4	?	19%	-17%	?	-25%
N#Cc1ccccc1NC(=O)c1cc2c(s1)CCCC2	-1	.	.	.	.	.
Cc1cccc(C)c1OCc1cc(C(=O)NCC2CCCCC2)no1	0	-10	-10%	-15%	19%	-19%
COc1ccc2nc(C)cc(Nc3ccc(N4CCN(C)CC4)cc3)c2c1	0	-106*	-11%	4.6µM*	3.3µM*	4%
Cc1nn(-c2ccccc2)c(N)c1N=Nc1ccc(Cl)cc1	-2	-76*	-1%	?	?	?
COc1cc(/C=C/c2ccc3cccc([N+](=O)[O-])c3n2)cc(OC)c1O	21	.	.	.	.	.
Nc1ccc(Oc2ccc(N)c([N+](=O)[O-])c2)cc1[N+](=O)[O-]	-14	-26	.	0%	?	.
CC(CCc1ccccc1)NC(=O)COC(=O)c1cc(C(C)(C)C)cc(C(C)(C)C)c1 (stereo not drawn)	1	.	.	.	.	.
O=C(CCc1cccnc1)NCc1ccc(C(F)(F)F)cc1	6	.	.	.	.	.
CCCOc1ccc(C2=NC(c3ccncc3)=Nc3ccc(C)cc3N2)cc1	0	.	.	?	?	.
CCc1ccc(-c2cn3c(n2)sc2cc(C(=O)NCC(C)c4ccccc4)ccc23)cc1 (stereo not drawn)	-1	.	.	?	-15%	.
Clc1cccc(C=Nc2cccc3ccccc23)c1Cl	24	.	.	.	.	.
CC(C1CC1)N(C(=O)c1ccccc1[N+](=O)[O-])c1ccccc1 (stereo not drawn)	-17	-14	-9%	21µM*	8.2µM*	-9%
COc1ccc(CNCCc2ccccc2)cc1OCC(N)=O	-5	-6	1%	-4%	1%	4%

From PubChem
